Reference: PubChem BioAssay AID504465 (National Center for Advancing Translational Sciences (NCATS), 2011)
Hit rate of the full screen: of about 2,100 compounds, about 210 (10%) were called active. Another 53% or so got no clear call; they are omitted. Calls come from the whole dose curve; as a rule, active = well fitted inhibition curve with a large enough effect; inconclusive = small, poorly fitted or top-dose-only effect, or effect the other way; inactive = no such curve, though single readings can be large or run the other way. This is one part of the list. Entries that show only a call come without a potency.

Test: IN Cell qHTS Assay for Inhibitors of the mTORC1 Signaling Pathway in MEF (Tsc2-/-, p53-/-) Cells: Sytravon; note: nearly all actives have a fitted effect of over 60% in size
Conditions: phospho-rpS6 immunofluorescence, 24 h; series mostly up to 38.3 µM
How it was run: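 Immunofluorescence of rpS6 phosphorylation (Ser235/236) in mouse embryonic fibroblasts lacking Tsc2 and p53, after 24 h compound exposure; Hoechst-normalized signal imaged, each well scored as % active cells relative to rapamycin (7.5 nM) and DMSO controls.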
Potency is the fitted concentration of half-maximal effect.

Compound | Potency
CCc1ccc(NC(=O)c2ccc(F)c(S(=O)(=O)NCc3ccc(Cl)c(Cl)c3)c2)cc1 | inactive
CCOC(=O)c1c(C)[nH]c(CCC(=O)NCCCN2CCN(c3cc(C)ccc3C)CC2)c1C | 11.7 µM (active)
Cc1c(C(=O)N2CCC(C)CC2)c(S(=O)(=O)N(Cc2ccccc2)C(C)(C)C)c(C)n1C | inactive
Cc1ccc(-c2noc(-c3ccccc3NC(=O)C3CC(=O)N(c4cccc(C)c4)C3)n2)cc1 (stereo not given) | inactive
Cc1ccc(C(=O)Nc2c(C(=O)NCc3ccc(Cl)cc3)sc3nc(C)cc(C)c23)cc1 | 11.7 µM (active)
COc1ccc(-c2ccc(CNc3ccc4[nH]c(=O)[nH]c4c3)o2)cc1Cl | inactive
Cc1ccccc1NC(=O)Cn1c(=O)n(CCCCCC(=O)NCc2ccc3c(c2)OCO3)c(=O)c2sccc21 | inactive
CCC1CCCCN1C(=O)CSc1n[nH]c(-c2ccccc2)n1 (stereo not given) | inactive
CC(=O)c1ccc(N2CCN(C(=O)C3CCCN(S(=O)(=O)c4ccc(Br)s4)C3)CC2)cc1 (stereo not given) | inactive
CCN(CC)CCCNC(=O)c1nn(C)c2c1CSc1ccccc1-2 | inactive
CC(=O)Nc1ccc(NC(=O)c2nc(S(=O)(=O)Cc3ccc(F)cc3)ncc2Cl)cc1 | 8.26 µM (active)
CCN1CCc2nc3sc(C(=O)Nc4cccc(Cl)c4C)c(N)c3cc2C1 | inactive
Cc1ccc(Cl)cc1N1CCN(C(=O)c2ccc3c(c2)N(Cc2ccc(F)cc2)CCS3)CC1 | inactive
CC(=O)N1c2ccc(S(=O)(=O)NCC3CCC(C(=O)Nc4cc(C)cc(C)c4)CC3)cc2CC1C (stereo not given) | inactive
CCOc1ccc(C2=C(C(C)=O)Sc3nnc(C)n3N2C(C)=O)cc1 | inactive
COc1ccccc1C(=O)Nc1nc2ccc(S(=O)(=O)N3CCCC3)cc2s1 | inactive
CCCC(=O)C1=C(c2ccc(C)cc2)N(C(=O)CCC)n2cnnc2S1 | inactive
Cc1cc(C)c(NC(=O)Cn2cc(S(=O)(=O)Cc3ccccc3F)c3ccccc32)c(C)c1 | inactive
Cc1ccc(-c2nc(S(=O)(=O)c3ccc(C)cc3)c(N3CCN(c4ccccc4)CC3)o2)cc1 | inactive
CCOc1ccccc1NC(=O)Cn1c(=O)n(CCC(=O)NCc2ccc3c(c2)OCO3)c(=O)c2ccccc21 | 4.65 µM (active)
COc1cc2c(cc1OC)n(CC(=O)c1ccc(F)cc1)c(=O)n1nc(CCn3nc(C)cc3C)nc21 | inactive
CCOc1ccc(Nc2nc(-c3cccc(Cl)c3)c3c(n2)-c2ccccc2OC3)cc1 | 2.07 µM (active)
COc1ccccc1Oc1nc2c(C)cccn2c(=O)c1/C=C(\C#N)c1nc2ccccc2[nH]1 | inactive
Cc1nnc(N2CCCC(C(=O)Nc3cc(F)ccc3F)C2)c2nn(-c3ccccc3)c(C)c12 (stereo not given) | inactive
CCOC(=O)c1c(NC(=O)c2ccc(S(=O)(=O)N3CCC(C)CC3)cc2)sc2c1CCN(C)C2 | inactive

Compound | Potency
Cc1n[nH]c(C)c1S(=O)(=O)N(CC(=O)Nc1ccc(C(F)(F)F)cc1)c1ccc(C(C)C)cc1 | inactive
COc1ccccc1C(=O)Nc1ccc2nc(N3CCC(C)CC3)cc(C)c2c1 | inactive
CCOc1ccccc1CC1C(=O)Nc2ccc(Br)cc21 (stereo not given) | inactive
CC(C(=O)NCc1cccc(Br)c1)n1ncn2cccc2c1=O (stereo not given) | 1.47 µM (active)
CC(C)(C)c1ccc(S(=O)(=O)NCc2ccc3c(c2)CCN3C(=O)c2ccccc2)cc1 | inactive
CCCN(Cc1cccs1)C(=O)Nc1ccccc1C | inactive
CCOC(=O)N1CCc2c(sc3c2C(=O)NC(c2ccc(C(=O)OC)cc2)N3)C1 (stereo not given) | inactive
Cc1ccc2occ(CC(=O)N(Cc3ccc(Cl)cc3)Cc3ccco3)c2c1 | inactive
CCOc1ccc(CN2C(=O)c3ccccc3Sc3ccc(C(=O)O)cc32)cc1 | inactive
CCc1c(C)nc2nc(-c3ccccc3)nn2c1NCc1ccc(C)cc1 | inactive
CCN(CC)CCn1c(=N)n(CC(O)COc2ccccc2C)c2ccccc21 (stereo not given) | 5.85 µM (active)
Cc1cc(C)c2c(=O)cc(CSCC(=O)Nc3nnc(C)s3)[nH]c2c1 | inactive
O=S(=O)(c1ccccc1)c1nc(-c2cccc(Cl)c2)oc1N1CCOCC1 | 9.27 µM (active)
CCOc1ccc(OCC)c(NC(=O)C(NS(=O)(=O)c2cccs2)c2ccccc2)c1 (stereo not given) | inactive
COc1ccc(N2CCN(Cc3nc(-c4ccc(C)cc4)no3)CC2)cc1 | inactive
CCOc1ccc(NC(=O)Cn2c(=O)n(CCCCCC(=O)NCc3ccccc3)c(=O)c3sccc32)cc1 | inactive
CCc1ccccc1NS(=O)(=O)c1ccc2[nH]cc(C(=O)NC3CCCC3)c(=O)c2c1 | inactive
CCOc1ccc(NC(=O)Cn2ccn(-c3ccc(F)c(F)c3)c(=O)c2=O)cc1 | inactive
O=C(Nc1ccccc1F)c1nc(S(=O)(=O)Cc2ccccc2F)ncc1Cl | 2.33 µM (active)
O=C(Cn1c(-c2cccs2)cc2ccccc21)NCCCN1CCN(c2ccc(F)cc2)CC1 | 14.7 µM (active)
COc1ccc(C(=O)N2CCc3cc(OC)c(OC)cc3C2COc2ccc3c(C)cc(=O)oc3c2)c(OC)c1 (stereo not given) | inactive
CCCCN(CCCNC(=O)c1cc(Nc2ccc(OC)c(OC)c2)nc2ccccc12)Cc1ccccc1 | 2.33 µM (active)
COc1ccc(OC)c(NC(=O)c2c(NCc3ccc(C)o3)sc3c2CCCCC3)c1 | inactive
COc1ccc2c(c1)c(=O)c(C(=O)c1ccc(C)cc1)cn2Cc1ccccc1F | inactive
Cc1nn(C(C)C(=O)NC2CCC(C)CC2)c(=O)c2c1sc1ccccc12 (stereo not given) | 5.21 µM (active)
